# Source: ChEMBL document CHEMBL3988442, “University of Dundee, Small-Polar-MMV Screening Library” (2021)
# For some assays here: Measured potencies and affinities stand elsewhere.
# How the values were obtained:
# Parameters in all cases: scale not given: direction of the effect not stated beside the values
# [1] = target: Protein translocase subunit SecA (Escherichia coli (strain K12)) (UniProt P10408); experiment: Assay to Identify E. coli SecA ATPase Inhibitors; assay type: functional; conditions: 30 µM
# Sequence of Protein translocase subunit SecA (Escherichia coli (strain K12)) (P10408 whole entry): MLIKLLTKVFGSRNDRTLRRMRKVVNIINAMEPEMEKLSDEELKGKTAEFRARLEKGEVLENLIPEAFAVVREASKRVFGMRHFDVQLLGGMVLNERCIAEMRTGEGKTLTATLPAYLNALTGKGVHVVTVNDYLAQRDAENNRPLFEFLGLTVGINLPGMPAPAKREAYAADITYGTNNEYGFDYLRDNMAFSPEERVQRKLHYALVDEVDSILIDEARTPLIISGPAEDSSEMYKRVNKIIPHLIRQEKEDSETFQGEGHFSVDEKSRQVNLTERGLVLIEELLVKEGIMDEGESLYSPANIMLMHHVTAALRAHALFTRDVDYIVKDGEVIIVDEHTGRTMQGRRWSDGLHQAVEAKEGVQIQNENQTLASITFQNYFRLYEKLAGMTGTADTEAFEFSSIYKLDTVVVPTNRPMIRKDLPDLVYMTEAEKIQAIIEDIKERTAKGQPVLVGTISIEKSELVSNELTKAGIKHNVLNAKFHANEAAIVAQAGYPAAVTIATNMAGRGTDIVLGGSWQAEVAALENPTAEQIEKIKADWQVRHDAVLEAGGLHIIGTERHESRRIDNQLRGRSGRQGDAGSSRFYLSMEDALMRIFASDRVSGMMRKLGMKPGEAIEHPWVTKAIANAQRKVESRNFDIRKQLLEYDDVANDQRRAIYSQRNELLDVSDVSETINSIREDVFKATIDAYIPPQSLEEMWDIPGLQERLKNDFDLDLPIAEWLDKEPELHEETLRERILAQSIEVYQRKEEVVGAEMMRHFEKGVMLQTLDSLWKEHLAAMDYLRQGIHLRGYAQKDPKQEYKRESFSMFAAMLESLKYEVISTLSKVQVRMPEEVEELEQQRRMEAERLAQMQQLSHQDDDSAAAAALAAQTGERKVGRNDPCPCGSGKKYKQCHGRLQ
# [2] = target: T1, Ubiquitin-activating enzyme e1, putative (Leishmania donovani (strain BPK282A1)) (UniProt E9BSI1); experiment: Leishmania donovani Ubiquitin Activating Enzyme (LdE1); assay type: functional; conditions: 30 µM
# T1 sequence (whole entry): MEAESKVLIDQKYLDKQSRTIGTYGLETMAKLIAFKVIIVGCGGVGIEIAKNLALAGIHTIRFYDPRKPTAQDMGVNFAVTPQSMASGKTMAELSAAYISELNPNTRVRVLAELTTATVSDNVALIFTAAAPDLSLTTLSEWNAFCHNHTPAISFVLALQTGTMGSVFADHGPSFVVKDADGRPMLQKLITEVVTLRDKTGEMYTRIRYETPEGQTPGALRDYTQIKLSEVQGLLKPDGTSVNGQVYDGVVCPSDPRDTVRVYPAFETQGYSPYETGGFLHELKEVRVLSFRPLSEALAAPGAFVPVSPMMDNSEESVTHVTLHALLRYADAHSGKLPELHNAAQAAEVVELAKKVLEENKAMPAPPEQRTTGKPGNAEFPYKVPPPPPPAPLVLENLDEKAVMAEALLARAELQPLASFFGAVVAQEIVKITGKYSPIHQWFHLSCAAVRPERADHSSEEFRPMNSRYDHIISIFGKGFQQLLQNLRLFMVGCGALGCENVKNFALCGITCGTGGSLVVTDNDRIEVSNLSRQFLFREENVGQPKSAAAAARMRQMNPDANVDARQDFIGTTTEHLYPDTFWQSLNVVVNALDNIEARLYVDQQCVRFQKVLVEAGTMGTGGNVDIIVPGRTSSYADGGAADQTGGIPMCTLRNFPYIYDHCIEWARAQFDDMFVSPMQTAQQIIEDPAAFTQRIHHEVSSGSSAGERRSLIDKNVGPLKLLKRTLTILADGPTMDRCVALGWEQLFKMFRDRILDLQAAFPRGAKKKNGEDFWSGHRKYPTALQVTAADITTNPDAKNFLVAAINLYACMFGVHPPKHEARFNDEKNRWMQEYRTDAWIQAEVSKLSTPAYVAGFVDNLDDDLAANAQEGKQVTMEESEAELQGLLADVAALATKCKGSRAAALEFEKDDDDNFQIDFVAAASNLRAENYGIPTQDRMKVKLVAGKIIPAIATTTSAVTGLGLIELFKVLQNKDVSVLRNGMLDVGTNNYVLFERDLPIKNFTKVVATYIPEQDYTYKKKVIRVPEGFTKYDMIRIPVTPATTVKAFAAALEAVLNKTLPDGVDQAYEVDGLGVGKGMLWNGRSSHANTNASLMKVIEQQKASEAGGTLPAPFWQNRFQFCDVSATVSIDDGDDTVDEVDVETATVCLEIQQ
# [3] = target: AMP-activated protein kinase, AMPK (Homo sapiens) (UniProt P54646+O43741+P54619+Q9UGJ0+Q9Y478+Q13131+Q9UGI9); experiment: AMP-dependent Kinase enzyme assay. An in vitro enzyme assay that detects ADP turnover that is directly proportional to AMPK activity. This uses naive AMPK that is activated during the assay with MK-8722; assay type: functional; conditions: 30 µM
# [4] = target: Sialic acid-binding Ig-like lectin 9 (Homo sapiens) (UniProt Q9Y336); experiment: Hs-Siglec9 ALPHAscreen SOP 20170721; conditions: 10 µM
# Sequence of Sialic acid-binding Ig-like lectin 9 (Homo sapiens) (Q9Y336 whole entry): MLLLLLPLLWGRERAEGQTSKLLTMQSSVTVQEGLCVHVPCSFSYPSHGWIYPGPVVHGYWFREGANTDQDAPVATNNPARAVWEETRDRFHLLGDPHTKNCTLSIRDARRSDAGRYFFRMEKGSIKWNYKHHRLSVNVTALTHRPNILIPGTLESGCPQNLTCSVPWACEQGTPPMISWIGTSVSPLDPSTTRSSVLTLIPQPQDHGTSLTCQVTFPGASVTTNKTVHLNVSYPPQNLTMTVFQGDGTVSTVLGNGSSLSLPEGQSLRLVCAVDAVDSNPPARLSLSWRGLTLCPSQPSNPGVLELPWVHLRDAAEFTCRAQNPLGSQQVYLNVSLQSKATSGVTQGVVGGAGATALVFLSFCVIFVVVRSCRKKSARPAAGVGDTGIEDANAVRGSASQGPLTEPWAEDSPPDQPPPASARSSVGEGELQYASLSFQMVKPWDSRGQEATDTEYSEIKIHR
# [5] = test system: Trypanosoma cruzi; experiment: Trypanosoma cruzi phosphomannomutase and mannose-1-phosphate guanylyltransferase assay; assay type: functional; conditions: 10 µM
# [6] = target: T2, Arginase-2, mitochondrial (Homo sapiens) (UniProt P78540); experiment: in vitro enzyme assay to detect the production of urea directly proportional to the activity of Arginase II; assay type: functional; conditions: 33.3 µM; also: in the data most compounds retested in dose-response had high values
# T2 sequence (whole entry): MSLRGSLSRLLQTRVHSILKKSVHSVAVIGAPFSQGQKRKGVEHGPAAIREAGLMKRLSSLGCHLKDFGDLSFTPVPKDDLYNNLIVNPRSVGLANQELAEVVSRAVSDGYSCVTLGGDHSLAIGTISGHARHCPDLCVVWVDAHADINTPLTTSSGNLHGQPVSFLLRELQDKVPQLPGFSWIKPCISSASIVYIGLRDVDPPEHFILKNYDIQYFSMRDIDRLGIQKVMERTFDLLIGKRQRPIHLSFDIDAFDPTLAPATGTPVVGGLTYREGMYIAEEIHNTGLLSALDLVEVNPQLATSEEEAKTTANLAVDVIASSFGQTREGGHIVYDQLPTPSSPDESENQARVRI
# [7] = target: T3, Proteasome subunit beta (Trypanosoma cruzi) (UniProt O96673); experiment: Trypanosoma cruzi proteasome chymotrypsin-like activity (TcProtChymo) assay.; also: in the data most compounds retested in dose-response had high values; assay type: functional; conditions: 9.37 µM
# T3 sequence (whole entry): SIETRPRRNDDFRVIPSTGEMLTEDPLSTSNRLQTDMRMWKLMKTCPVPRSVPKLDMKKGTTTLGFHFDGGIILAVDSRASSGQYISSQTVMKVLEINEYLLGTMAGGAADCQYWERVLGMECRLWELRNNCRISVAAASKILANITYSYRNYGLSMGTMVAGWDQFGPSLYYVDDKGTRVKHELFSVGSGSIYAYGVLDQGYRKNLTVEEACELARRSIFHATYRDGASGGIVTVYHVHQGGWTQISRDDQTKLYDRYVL
# [8] = species on record: Homo sapiens; experiment: To identify inhibition of the IFN signalling (Jak-Stat) pathway via expression of an eGFP reporter gene under the control of an IFN-stimulated response element (ISRE) containing MxA promoter.; assay type: functional; conditions: 30 µM
# [9] = target: T4, Tyrosyl-tRNA synthetase, putative (Trypanosoma cruzi (strain CL Brener)) (UniProt Q4DSP6); experiment: Trypanosoma cruzi tyrosyl tRNA synthetase (TcYRS) _High Tyrosine SOP; assay type: functional; conditions: 30 µM; also: in the data most compounds retested in dose-response had high values
# T4 sequence (whole entry): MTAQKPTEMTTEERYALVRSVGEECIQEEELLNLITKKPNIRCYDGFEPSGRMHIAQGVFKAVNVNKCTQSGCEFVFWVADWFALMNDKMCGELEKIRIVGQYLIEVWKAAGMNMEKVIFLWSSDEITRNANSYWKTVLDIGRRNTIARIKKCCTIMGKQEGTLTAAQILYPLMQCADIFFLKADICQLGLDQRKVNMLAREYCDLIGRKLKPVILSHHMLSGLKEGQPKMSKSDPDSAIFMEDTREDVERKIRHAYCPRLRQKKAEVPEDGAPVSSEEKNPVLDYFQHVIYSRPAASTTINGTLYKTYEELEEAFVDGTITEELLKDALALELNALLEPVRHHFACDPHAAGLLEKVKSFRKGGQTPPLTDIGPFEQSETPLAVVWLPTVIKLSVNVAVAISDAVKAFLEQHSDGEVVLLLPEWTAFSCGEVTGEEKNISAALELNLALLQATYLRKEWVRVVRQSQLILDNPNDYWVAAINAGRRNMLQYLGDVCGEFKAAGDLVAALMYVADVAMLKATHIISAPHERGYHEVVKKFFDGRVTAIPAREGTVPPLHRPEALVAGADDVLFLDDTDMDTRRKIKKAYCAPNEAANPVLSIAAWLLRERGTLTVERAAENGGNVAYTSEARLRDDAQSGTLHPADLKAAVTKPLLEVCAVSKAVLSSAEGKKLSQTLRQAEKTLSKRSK
# [10] = target: T4, Tyrosyl-tRNA synthetase, putative (Trypanosoma cruzi (strain CL Brener)); experiment: Trypanosoma cruzi tyrosyl tRNA synthetase (TcYRS) SOP; assay type: functional; conditions: 30 µM
# [11] = target: Chromo domain-containing protein 1 (Saccharomyces cerevisiae (strain ATCC 204508 / S288c) (Baker's yeast)) (UniProt P32657); experiment: ScCHD-1 Enzyme Inhibition Assay; assay type: functional; conditions: 30 µM; also: in the data most compounds retested in dose-response had high values
# Sequence of Chromo domain-containing protein 1 (Saccharomyces cerevisiae (strain ATCC 204508 / S288c) (Baker's yeast)) (P32657 whole entry, the tested form may be a part): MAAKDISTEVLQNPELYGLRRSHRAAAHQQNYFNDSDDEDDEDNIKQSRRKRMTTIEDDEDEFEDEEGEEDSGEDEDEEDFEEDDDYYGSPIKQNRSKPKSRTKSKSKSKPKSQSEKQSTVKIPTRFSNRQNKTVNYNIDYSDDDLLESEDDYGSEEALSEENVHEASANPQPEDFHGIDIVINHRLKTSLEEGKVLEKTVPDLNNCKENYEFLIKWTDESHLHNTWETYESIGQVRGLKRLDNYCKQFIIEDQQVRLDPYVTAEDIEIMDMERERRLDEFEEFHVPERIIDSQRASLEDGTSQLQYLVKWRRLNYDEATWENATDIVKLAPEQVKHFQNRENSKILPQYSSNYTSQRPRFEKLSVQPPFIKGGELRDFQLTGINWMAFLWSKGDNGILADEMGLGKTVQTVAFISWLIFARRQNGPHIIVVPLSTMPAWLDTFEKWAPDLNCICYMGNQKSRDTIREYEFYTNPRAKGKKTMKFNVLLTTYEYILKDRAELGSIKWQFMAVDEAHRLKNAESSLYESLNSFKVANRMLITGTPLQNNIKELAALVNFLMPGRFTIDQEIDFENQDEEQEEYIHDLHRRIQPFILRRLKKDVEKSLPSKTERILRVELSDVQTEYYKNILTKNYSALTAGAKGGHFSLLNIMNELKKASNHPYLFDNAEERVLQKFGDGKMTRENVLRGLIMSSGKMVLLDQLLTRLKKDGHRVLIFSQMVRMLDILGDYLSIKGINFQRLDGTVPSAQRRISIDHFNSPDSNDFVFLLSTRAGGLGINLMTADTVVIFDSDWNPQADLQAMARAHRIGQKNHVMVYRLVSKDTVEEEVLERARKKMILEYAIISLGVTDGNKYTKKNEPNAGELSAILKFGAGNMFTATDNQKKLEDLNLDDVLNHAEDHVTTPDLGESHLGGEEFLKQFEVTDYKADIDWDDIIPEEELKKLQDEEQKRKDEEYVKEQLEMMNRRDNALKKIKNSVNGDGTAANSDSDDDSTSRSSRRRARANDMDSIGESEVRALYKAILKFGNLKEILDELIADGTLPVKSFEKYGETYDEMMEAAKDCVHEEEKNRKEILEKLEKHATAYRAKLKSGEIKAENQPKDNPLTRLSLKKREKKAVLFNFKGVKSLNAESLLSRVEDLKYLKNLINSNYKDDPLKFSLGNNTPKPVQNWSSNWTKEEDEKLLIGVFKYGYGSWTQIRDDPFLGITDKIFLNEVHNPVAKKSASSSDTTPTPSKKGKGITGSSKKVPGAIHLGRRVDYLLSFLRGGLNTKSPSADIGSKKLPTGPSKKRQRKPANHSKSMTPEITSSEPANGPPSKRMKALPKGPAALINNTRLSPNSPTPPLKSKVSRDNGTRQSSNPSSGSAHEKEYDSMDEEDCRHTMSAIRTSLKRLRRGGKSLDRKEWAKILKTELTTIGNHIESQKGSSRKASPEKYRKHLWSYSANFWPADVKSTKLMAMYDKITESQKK
Compound,Percent Effect [1],Percent Effect [2],Percent Effect [3],Percent Effect [4],Percent Effect [5],Percent Effect [6],Percent Effect [7],Percent Effect [8],Percent Effect [9],Percent Effect [10],Percent Effect [11]
Cc1ccc2cnn(CCC(=O)Nc3c(C)nn(C)c3C)c2c1,-3.51%,5.2%,2.92%,2.18%,-4.03%,-4.14%,5.16%,-0.975%,2.15%,8.64%,-0.912%
CC(C)CN(C)c1ccc(C(=O)N2CCCC2c2cnn(C)c2)cn1 (configuration not stated),-0.585%,5.26%,-6.48%,-6.28%,3.46%,1.44%,8.71%,11.2%,7.39%,23.5%,-10.4%
O=C(CCNC(=O)c1ccoc1)Nc1c(F)cccc1F,0.646%,18.2%,-4.32%,5.34%,-2.84%,4.42%,18.8%,14%,6.67%,21.2%,-3.32%
CN(Cc1ccco1)C(=O)C1CSCN1C(=O)c1cccnc1 (configuration not stated),-3.86%,0%,0.482%,1.7%,0.467%,-3.96%,4.65%,-7.95%,-0.493%,1.24%,-0.736%
Cc1cc(C)c(CNC(=O)NCc2ccc3c(c2)CCC3)c(=O)[nH]1,-1.46%,10.5%,-2.73%,4%,-3.38%,4.6%,6.85%,4.84%,5.39%,0%,0.252%
CCc1nc(CN2CCCC(N(C)Cc3cnn(C)c3)C2)no1 (configuration not stated),-1.5%,8.22%,-0.902%,3.69%,2.74%,5.91%,9.23%,-2.09%,1.07%,2.5%,-3.19%
Cc1ccc(C(=O)N2CCC3(CCN(C(=O)c4cccnc4)C3)CC2)o1,-2.08%,13.5%,6.42%,-12.6%,-3.62%,14.3%,13.8%,-16.6%,1.08%,5.13%,-2.81%
CCC(C)c1noc(C2CCN(C(=O)c3cccnc3)CC2)n1 (configuration not stated),-3.05%,7.79%,0.731%,6.36%,-0.0983%,-9.65%,14.8%,-14.3%,5.38%,11.1%,-2.94%
CCNC(=O)c1nnn(Cc2ccccc2)c1OC,-3.93%,1.33%,3.51%,5.7%,-0.197%,-8.63%,7.95%,-9.5%,5.29%,7.69%,-2.11%
COc1ccc(C2Nc3ccccc3C3=NCCCN32)cc1OC (configuration not stated),-5.46%,-2.67%,8.31%,-1.83%,-0.787%,-1.63%,-2.91%,11.5%,0%,1.28%,-8.33%
CC1COCCN1Cc1nc(-c2cccs2)no1 (configuration not stated),-2.46%,10.8%,138%,-4.28%,-3.49%,-2.4%,11.5%,13.2%,4.43%,13.6%,-7.61%
CCOC(=O)CCC(=O)N1CCC(Oc2ccc(C(F)(F)F)cn2)CC1,-1.66%,7.79%,4.3%,13.1%,-6.41%,-1.94%,14.1%,20.3%,3.17%,11.5%,-5.92%
CCC(C)(NCC(=O)N(c1ccccc1)C(C)C)c1nc(C)cs1 (configuration not stated),1.71%,8.11%,-12.9%,3.16%,1.27%,7.2%,7.3%,-1.37%,4.3%,13.6%,-8.52%
Cc1cnn(C2CN(Cc3nc(C(C)(C)C)no3)C2)c1,-0.455%,23.4%,-7.8%,-0.55%,3.56%,2.49%,7.09%,29.8%,8.74%,14.6%,-6.23%
Cc1ccccc1CCNC(=O)C1CC(=O)N(CC(F)(F)F)C1 (configuration not stated),-3.95%,24.3%,-20.9%,-4.07%,1.42%,-21.2%,10.1%,25.2%,5.42%,18.5%,-11.1%
COCCCNC(=O)CN(C)C(=O)c1cc(C)ccc1N(C)C(C)C,-2.35%,10.8%,-5.29%,6.07%,0.65%,-3.88%,0%,5.31%,1.98%,13.4%,-2.86%
COc1cc(CNc2cnn(C)c2)cc2c1OCCO2,-3.52%,-13.2%,-22.5%,3.9%,1.5%,-1.15%,4.68%,-1.15%,-13.2%,-14.6%,-4.73%
Cc1ccoc1C(=O)N1C[C@H]2CCC[C@@]2(COCc2ccncc2)C1,-1.22%,18.2%,-2.61%,3.02%,2.66%,-3.23%,-2.44%,1.6%,5.29%,11.5%,-4.37%
Cc1cnn(CC2CCCN2c2nn3cc(C)nc3s2)c1 (configuration not stated),-7.38%,11.4%,-3.44%,2.81%,-0.103%,-1.07%,7.03%,8.17%,-2.08%,15.2%,-26%
COC(=O)c1ccccc1NC(=O)c1nc2ccccc2n(C)c1=O,-1.59%,10.4%,1.48%,-0.871%,5.82%,1.94%,6.79%,17%,4.23%,16.7%,-8.57%
NS(=O)(=O)CCNC(=O)c1nnn(-c2ccc(F)cc2)c1C1CC1,-0.864%,8.11%,-3.7%,0.877%,3.91%,14.6%,19.5%,-4.31%,9.9%,15.8%,-4.04%
Cc1ccc(C(=O)NCCCNS(C)(=O)=O)c(=O)[nH]1,-3.74%,16.2%,-2.72%,4.72%,2.54%,5%,22.4%,-1.74%,10.9%,18.3%,-7.91%
